Compounds with a hit are over-represented: about 6.2% of the library has one in this group of screens.
LASV entry inh = qHTS for Inhibitors of binding or entry into cells for Lassa Virus | Lassa virus pseudotype entry inhibition, cell reporter | Potency, µM (series often up to 37.9 µM), without a hit: at the highest dose activity change, negative = inhibition, usual class: inhibitors | actives 1.2% (n = 300,000) | AID 540256, 2011; calls by dose curve; tested in HEK293 cells; further: potency means the concentration at half of the fitted maximal effect; nearly all actives have a fitted effect of over 50% in size
FMDV inh = High Throughput Screening for Foot and Mouth Disease Virus Antivirals | Potency, µM (top dose mostly 57.9 µM), for inactives: top-dose activity change, negative = inhibition, hits mostly inhibitors | FMDV antiviral cell-based qHTS | actives 1.2% (n = 410,000); calls by dose curve; tested in HEK293T cells; further: read-out not given here; potency means the concentration at half of the fitted maximal effect; nearly all actives have a fitted effect of over 45% in size
HCMV inh = qHTS Assay for inhibitors of the human cytomegalovirus (HCMV). HFF cells, HCMV-luciferase reporter, 72 h; stronger effect = lower value. activity change, negative = inhibition, % at 57.5 µM. actives 4.5% (n = 410,000). AID 1259415, 2018; in the data active means activity change below about -60%; inconclusive means no clear call, values can overlap the other calls; inactive means above about -39%
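Two-dose cell screen: HFF monolayers treated with compounds and infected with luciferase-expressing HCMV at 1 PFU/cell, 72 h at 37C, then lysed for luciferase measurement.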
Marburg entry inh = qHTS for inhibitors of binding or entry into cells for Marburg Virus; actives 1.8% (n = 300,000); Potency, µM (titrated, usually from 37.8 µM), for the others: at the top dose activity change, negative = inhibition, usual class: inhibitors; Marburg virus pseudotyped entry inhibition, cell reporter; calls by dose curve; tested in HEK293 cells; further: potency means the concentration at half of the fitted maximal effect
Starred values were filed as active, the others as inactive; ? = inconclusive; / = not tested or not shown; + = active, no number; ! = not active in a repeat; [ ] = remark or other dose. On the % scale 0 is the no-effect control and ±100 the full control effect.

SMILES	LASV entry inh	FMDV inh	HCMV inh	Marburg entry inh
COc1ccc(CNc2nc(NCc3ccc(OC)cc3)n(C(=O)c3ccccc3[N+](=O)[O-])n2)cc1	4.1µM*	21%	-31	5%
COc1ccc(/C=C/C(=O)c2ccc(OC)cc2OC)cc1	/	52%	-30	/
Cc1cc(NC(=O)COC(=O)c2cccc(O)c2)no1	/	14%	-65*	/
O=C(O)c1nccnc1C(=O)Nc1ccc(Cl)cc1Cl	/	-23%	30	/
COc1cccc(NC(=O)Nc2ccc3snnc3c2)c1	23%[46.1 µM]	13%	-23	?
CCOc1ccccc1C1C(C(=O)N2CCCCC2)=C(C)Nc2nc3ccccc3n21 (configuration not stated)	11%[46.1 µM]	-19%	10	-13%[46.1 µM]
O=C1CC2(CCN(C(=O)C(=O)c3c[nH]c4ccccc34)CC2)Oc2ccccc21	15%[46.1 µM]	-1%	6	?
O=C1C=CC2(O[C@H](c3ccccc3)[C@@H](c3ccccc3)O2)[C@H](Sc2ccccc2O)C1	6.3µM*	7.9µM*	-100*	?
CCN1CCN(CCCNC(=O)CCC(=O)N2CCOc3ccccc32)CC1	/	-18%	-31	/
CCOC(=O)c1cnc2ccccc2c1NCc1ccco1	/	0%	?	/
COc1cc(/C=N/NS(=O)(=O)c2ccc3ccccc3c2)ccc1OCc1ccc(C(=O)O)cc1	?	-36%	35	0.89µM*
COc1ccc(C(=O)/C=C2/C(=O)Nc3ccccc32)cc1OC	/	32µM*	48	/
COc1ccc(CCNC(=O)c2cccc(S(=O)(=O)NC(C)c3ccccc3)c2)cc1 (configuration not stated)	/	-6%	-11	/
Cc1c(C#N)c(NC(=O)CCl)n(Cc2ccccc2)c1C	?	11µM*	?	?
O=C(Nc1ccc2c(c1)OCCO2)c1cccc2nc3ccccc3nc12	-29%	?	-92*	?
C[C@]12CCC3C(CCC4=CC(O)CC[C@@]43/C=N/O)C1(O)CCC2C1=CC(=O)OC1 (some centres not stated)	?	-17%	-96*	?
CC#C[C@]1(O)CC[C@H]2[C@@H]3CCC4=CC(=O)CCC4=C3[C@@H](c3ccc(N(C)C)cc3)C[C@@]21C	8.2µM*!	-23%	114	10µM*!
COCC1CCN(C(=O)c2cc(COc3cccc4cnccc34)on2)CC1	-9%[46.1 µM]	?	+	-16%[46.1 µM]
Cc1cc(C)cc(NC(=O)CSc2nnc(NC(=O)C3CC3)s2)c1	-3%[46.1 µM]	-15%	-24	-8%[46.1 µM]
Cc1ccc(CS(=O)(=O)c2ncc(Cl)c(C(=O)Nc3ccc(OC(F)F)cc3)n2)cc1	?	25µM*	-111*	?
COCCCn1c(C)nnc1SCC(=O)Nc1ccc(C(C)=O)cc1	/	5%	-3	/
CCCSc1oc(-c2cccs2)nc1S(=O)(=O)c1ccc(C)cc1	10%[46.1 µM]	17%	-24	-9%[46.1 µM]
Cc1cc(SCC(=O)c2ccc3c(c2)OCO3)nc2ccccc12	-3%	45%	-28	23%
NC(=O)C1CCN(c2ccc(S(=O)(=O)N3CCC(Cc4ccccc4)CC3)cn2)CC1	?	?	-67*	?
CN(C(=O)COC(=O)c1nc(Cl)c(Cl)c(Cl)c1Cl)C1CCS(=O)(=O)C1 (configuration not stated)	5.6µM*	16µM*	-99*	?
SMILES	LASV entry inh	FMDV inh	HCMV inh	Marburg entry inh
Cc1nn(-c2cccc(C(=O)O)c2)c(C)c1[N+](=O)[O-]	16%	-2%	-10	0%[46.1 µM]
Cc1cc(-n2c(C)cc(C(=O)COc3cccnc3[N+](=O)[O-])c2C)no1	24%	15%	-10	-5%
CC1=NN(c2ccc(Cl)cc2)C(=O)/C1=C\c1cccn1-c1ccc(S(N)(=O)=O)cc1	2%	40µM*	-8	-3%
CN(C)C(=O)c1ccc(Nc2ncnc3sc4c(c23)CCCCC4)cc1	2%[46.1 µM]	8%	-14	?
N#CCCN1CCC(N)=NC1=NC#N	/	/	61	/
O=C(Nc1ccn(Cc2ccc(Cl)cc2)n1)c1ccccc1	?	10%	27	20%
O=S1(=O)CC(N2CCCCC2)CN1CCc1ccccc1 (configuration not stated)	/	3%	-4	?
C[n+]1c(/C=C/c2ccc3c(c2)OCO3)ccc2ccccc21	0%[46.1 µM]	-19%	-66*	?
COc1ccc(OC)c(C(=O)COC(=O)c2c(OC)cccc2OC)c1	-5%	11%	116	-14%
COc1ccc(Cl)cc1CSc1n[nH]c(C)n1	19%	16%	-27	16%
O=C(NCCc1ccccc1)C1CCN(S(=O)(=O)c2ccccc2)CC1	-9%	3%	-104*	?
CC(=O)Nc1ccc(NC(=O)c2sc3nc4n(c(=O)c3c2C)CCCCC4)cc1	?	-13%	-82*	-20%
COC(=O)C1=C(c2ccc(OCc3ccccc3)cc2)C[C@@H]2CC[C@H]1N2C(=O)NCc1ccc(OC)c(OC)c1	/	?	-61*	/
c1cncc(CNc2ncnc3ccc(-c4ccoc4)cc23)c1	/	0%	-83*	/
Cc1ccc(Nc2ccc(S(=O)(=O)N3CCOCC3)cc2[N+](=O)[O-])c(C)c1	?	-28%	-65*	?
CC(C)(C)c1cc(C(=O)O)nn1-c1ccccc1	8%	-24%	4	-20%[46.1 µM]
O=[N+]([O-])c1ccc2nc(-[n+]3c(-c4ccccc4)cc(-c4ccccc4)cc3-c3ccccc3)[nH]c2c1	23µM*	0%	/	?
COc1ccc(Nc2cc(C(=O)NC3CCC(C)CC3)c3ccccc3n2)cc1OC (configuration not stated)	8%[46.1 µM]	26%	48	7%[46.1 µM]
O=C(N/N=C\C=C\c1ccco1)c1cc(-c2ccc3ccccc3c2)n[nH]1	/	48%	?	0%
Cc1ccc(Nc2nc(-c3ccccc3)cs2)nc1	/	-47%	8	/
Cc1cccc(NC(=O)CSc2nc3ccccc3nc2N2CCC(C)CC2)c1	?	-13%	-88*	1.1µM*
CC1CCCCC1NC(=O)COC(=O)c1ccc(S(=O)(=O)NCc2ccco2)cc1 (configuration not stated)	15%	10%	33	8%
Cn1nc(-c2ccc(OCC(=O)N3CCN(Cc4ccccc4)CC3)cc2)c2ccccc2c1=O	-15%	16µM*	?	8.2µM*
COc1ccc(-c2nc(-c3ccccc3)ncc2S(C)(=O)=O)cc1	-2%	-6%	-16	0%[14.2 µM]
CC(=Nc1ccccc1)C1=C(O)C(Cc2ccc(O)cc2)NC1=O (configuration not stated)	?	-14%	-69*	-24%
SMILES	LASV entry inh	FMDV inh	HCMV inh	Marburg entry inh
COc1ccc(S(=O)(=O)c2c(C)c(NS(=O)(=O)c3ccccc3)cc(C)c2O)cc1	12%	2%	-63*!	-5%[46.1 µM]
CCN(C(=O)CN1CCN(C)CC1)c1c(N)n(Cc2ccccc2)c(=O)[nH]c1=O	-7%	-9%	-6	6%
COc1ccc(CN2CCC(C(=O)NC(C)c3cccc4ccccc34)CC2)cc1 (configuration not stated)	/	2%	/	/
CCCCCn1c(=O)c(C(=O)NCc2ccccc2Cl)c(O)c2ccccc21	/	-28%	-74*	/
Cc1ccc(SCC(=O)NCc2ccncc2)cc1	2%	7%	-28	-4%
Cc1cccc(N=Nc2c(N)n[nH]c2-c2ccc(Cl)cc2)c1	-7%	-8%	?	?
O=C(/C=C/c1ccc(OCc2ccccc2)c(OCc2ccccc2)c1)c1cccnc1	-19%	?	29	-11%
Cc1ccc(CSc2nnc3nc(C)cc(C)n23)cc1	20%	-4%	-84*	?

Compound activity (PubChem BioAssay)
